# Rev-erbA mod = modulates human Rev-erb alpha binding to DNA; activity, % at 10 µM; 370,000 compounds, 0.79% hits; P20393; Rev-erbα–FITC-DNA binding, fluorescence polarization, 90 min;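 active = activity above about 14%, limit read from the data; passing the limit was not always enough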
# Target sequence (P20393 whole entry, looked up): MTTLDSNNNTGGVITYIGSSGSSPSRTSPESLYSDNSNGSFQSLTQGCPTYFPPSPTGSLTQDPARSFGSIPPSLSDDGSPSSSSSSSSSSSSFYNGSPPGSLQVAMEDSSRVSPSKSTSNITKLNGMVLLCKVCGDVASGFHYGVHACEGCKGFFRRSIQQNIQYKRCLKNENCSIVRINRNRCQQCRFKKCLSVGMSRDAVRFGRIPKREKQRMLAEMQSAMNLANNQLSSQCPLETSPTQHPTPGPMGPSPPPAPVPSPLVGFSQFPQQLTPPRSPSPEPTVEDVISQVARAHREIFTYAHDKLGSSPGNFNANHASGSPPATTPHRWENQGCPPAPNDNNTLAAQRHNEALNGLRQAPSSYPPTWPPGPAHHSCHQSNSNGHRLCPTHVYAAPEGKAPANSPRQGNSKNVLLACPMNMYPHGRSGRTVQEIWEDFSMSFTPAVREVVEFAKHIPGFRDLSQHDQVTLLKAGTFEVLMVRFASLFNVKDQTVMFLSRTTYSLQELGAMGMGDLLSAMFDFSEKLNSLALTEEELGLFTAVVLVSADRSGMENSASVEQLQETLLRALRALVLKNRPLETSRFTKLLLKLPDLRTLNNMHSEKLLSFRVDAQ
# JMJD2C inh = inhibitors of human GASC-1 (JMJD2C) demethylase; Q9H3R0; GST-JMJD2C(1-420) H3K9me3 demethylation, DELFIA europium; inhibition, % at 2.35 µM; 330,000 compounds, 0.069% hits; AID 2099;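 active = more than half of a compound's replicate wells show inhibition beyond 50%, single wells judged on their own value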;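 note: signal counts dimethyl H3K9 product captured on neutravidin plate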
# PP1 counter = blocks human PP1-alpha phosphatase, a PP5 counter-screen. P62136. AID 2235. inhibition, % at 6.7 µM. purified PP1alpha, OMFP fluorescence. 320,000 compounds, 0.9% hits;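 active = inhibition above the mean inhibition of all tested compounds plus 3 SD, computed separately for each screening campaign, cut at about 15% in these data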
# KLK7 zymogen act = activators of human kallikrein-7 zymogen; purified proKLK7, EDANS-DABCYL substrate fluorescence; 100% is mature enzyme control, 0% vehicle; activation, % at 7 µM; 370,000 compounds, 0.9% hits; P49862;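 active = activation above the mean of all tested compounds plus 3 SD, computed per campaign excluding outliers beyond control limits, cut at about 13% in these data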
# PG9 Ab binder = small molecules binding HIV-1 gp120 antibody PG9; TR-FRET gp120-PG9 antibody binding; inhibition, % at 6.7 µM; 360,000 compounds, 0.43% hits; AID 624416; in the data active = inhibition above about 8.5%
# PP5 inh = inhibitors of human protein phosphatase 5 (PP5). inhibition, % at 6.7 µM. 320,000 compounds, 0.18% hits. AID 1987. purified PP5c, OMFP substrate fluorescence. P53041;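 active = inhibition above the campaign's mean inhibition across all tested compounds plus 3 SD, cut at about 9.5% in these data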
# PG9 binder conf = confirmation of small molecules binding HIV-1 gp120 antibody PG9; shares compounds with PG9 Ab binder; TR-FRET PG9 antibody binding, biochemical; inhibition, % at 6.7 µM; 1,500 compounds, 90% hits; in the data active = inhibition above about 9%
# PGV04 Ab binding = counter-screen for PG9 binders: binding control antibody PGV04. shares compounds with PG9 Ab binder. TR-FRET PGV04 antibody-gp120 binding, biochemical. inhibition, % at 6.7 µM. 1,500 compounds, 95% hits. AID 651604; in the data active = inhibition above about 9.5%
# NR1D1 mod conf = Rev-erb alpha (human) modulation, hit confirmation | shares compounds with Rev-erbA mod | Rev-erb alpha FITC-DNA binding, fluorescence polarization, 90 min | activation, % at 25 µM | 3,000 compounds, 61% hits | AID 1259319;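 active = activation at or above a set limit, or at least 3 SD above the negative control mean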
# RORg counter = affects RORgamma DNA binding in a Rev-erb alpha counter-screen. shares compounds with Rev-erbA mod. purified RORgamma protein-FITC-DNA binding, fluorescence polarization. IC50, µM. 910 compounds, 8% hits;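 active = Compounds whose fitted half-maximal concentration for disrupting protein-DNA binding is below 10 micromolar; the record names Rev-erb in its text, so the target is in doubt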
# A number is an active result; . = inactive; / = no result shown. Rows were chosen to be rich in hits. Some 2.8% of all compounds tested hit in one or more screens of this group.
SMILES,Rev-erbA mod,JMJD2C inh,PP1 counter,KLK7 zymogen act,PG9 Ab binder,PP5 inh,PG9 binder conf,PGV04 Ab binding,NR1D1 mod conf,others
Cc1nc(SCC(=O)Nc2ccc(F)cc2)c2oc3ccccc3c2n1,220.0,.,.,.,45.0,.,78.4,84.6,233.5,RORg counter=.
CCNc1nc(N)c([N+](=O)[O-])c(Nc2cccc(Cl)c2)n1,.,/,/,/,/,/,/,/,/,
COC(=O)C[C@@H]1C[C@H]2c3cc(NC(=O)Nc4ccccc4F)ccc3O[C@H]2[C@@H](CO)O1,.,/,/,.,.,/,/,/,/,
Cc1nc(SCC(=O)Nc2ccccc2)c2oc3ccccc3c2n1,781.5,.,.,.,95.5,.,96.2,99.3,665.8,RORg counter=.
CCCCCNC(=O)C(c1cc2ccccc2o1)n1c(=O)c(-c2ccco2)nc2ccccc21 (stereo not drawn),.,/,/,.,.,/,/,/,/,
COC(=O)[C@]12C[C@H](CC(=O)NCCC(C)C)C(=O)N(Cc3ccc4c(c3)OCO4)C1=C[C@H](COCc1ccccc1)O[C@@H]2C,.,/,/,.,.,/,/,/,/,
COc1ccccc1C(=O)Nc1nc2ccc(S(C)(=O)=O)cc2s1,49,.,.,.,19,.,27,37,31,
CC(=O)c1cc(-c2ccccc2)n(CC(=O)NCc2ccc(F)cc2)c1C,.,/,/,.,/,/,/,/,/,
COc1ccc2cc(C#N)c(SCC(=O)Nc3nonc3C)nc2c1,67,.,.,.,25,.,33,62,27,
CC1(Cc2ccccc2OC(F)(F)F)C(=O)Nc2cc(-c3ccccc3Cl)ccc21 (stereo not drawn),.,/,/,.,.,/,/,/,/,
COc1ccc(-n2c(SCC(=O)Nc3ccc4cn[nH]c4c3)nnc2-c2ccccc2)cc1,.,/,/,.,/,/,/,/,/,
COc1ccccc1-c1nnc(Nc2nc3c(OC)cccc3s2)o1,47,.,.,.,11,.,23,26,78,
COc1ccc2c(-c3ccccc3)cc(SCC(=O)NC(N)=O)nc2c1,40,.,.,.,17,.,28,65,.,
O=c1[nH]c(SCCOc2ccccc2)nc2ccccc12,46,.,.,.,40,.,33,52,25,
Cc1sc2nc(SCC(=O)NCc3ccco3)n(CCc3ccccc3)c(=O)c2c1C,61.2,.,.,.,28.2,.,30.1,34.0,61.8,RORg counter=.
CCc1nnc(NC(=O)CSc2nc3cc4c(cc3cc2C)OCCO4)s1,47,.,.,.,12,.,25,43,47,RORg counter=.
COC(=O)Nc1nc(-c2ccccc2)c(C(=O)c2ccc(Cl)cc2)s1,29.8,.,.,.,44.0,.,44.3,65.2,30.8,
CC[C@]1(c2ccc(C)cc2)C(=O)N(C(=O)OC(C)C)N1C(=O)OC(C)C,.,/,/,.,/,/,/,/,/,
Cc1cc(NCCCOC(C)C)n2c(nc3ccccc32)c1C#N,44,.,.,.,11,.,22,33,.,
C=CCN1C(=O)N/C(=C/c2ccc(N3CCOCC3)o2)C1=O,.,.,.,.,.,.,/,/,/,
CC(=O)c1sc(NC(=O)COc2ccc(Br)cc2)nc1C,43,.,.,.,18,.,21,60,49,RORg counter=.
C[C@H]1[C@@H](NC(=O)C#Cc2ccccc2)CC[C@@]23CCCN2C(=O)CCC[C@@H]13,.,/,/,/,/,/,/,/,/,
O=C(/C=C(\Nc1cc(Cl)c(F)c(Cl)c1)c1ccccc1)c1ccccc1,.,/,/,.,.,/,/,/,/,
CS(=O)(=O)c1ccc2nc(NC(=O)c3ccc(Cl)cc3)sc2c1,38,.,.,.,58,.,51,65,.,
O=C(O)C1CCCN1C(=O)c1cccc(Cl)c1 (stereo not drawn),.,/,/,.,.,/,/,/,/,
Cc1nc(NC(=O)C2CC2)sc1C(=O)Nc1ccc(Br)cc1,38,.,.,.,14,.,14,15,27,
